We go through 70 molecules from ChEMBL document CHEMBL4513216, “Probing the Open Global Health Chemical Diversity Library for Multistage-Active Starting Points for Next-Generation Antimalarials” (ACS Infect Dis, 2020).

Among all 69,000 compounds or so, about 8,600 (12%) showed an effect of 50% or more. The entries come from a sample that favours strong results as a whole.

The test system of the assay is Plasmodium berghei. Put plainly: Screen against P. berghei liver stage (PbLuc), transformed with Luciferase, at 10uM. It counts as functional, HepG2. The following applies: tested at 10 uM.
Consider `CCc1ccc(S(=O)(=O)N2CC3(COC(C)(C)OC3)C2)s1`, for which the INHIBITION is recorded as 42.7%. Regarding `Cc1ccc(NC(=O)NCC2(N3CCOCC3)CCSC2)c(C)c1` (stereo not given), the INHIBITION is reported as 74.2%.

With `Cc1nc(C)n(CC2CCCN2Cc2nc(-c3ccco3)no2)n1` (stereo not given), the INHIBITION was 29.645%.

Regarding `Cc1ncccc1Oc1ncnc(N2CCC(O)(CO)CC2)c1C`, the INHIBITION was -6.03%. Then `Cc1cc(=O)c2ccccc2n1CC1CCCN(C)C1` (stereo not given), with -9.92%. With `c1cncc(CN2CCc3ncnc(C4CC4)c3CC2)c1`, the INHIBITION is on record as 6.72%.

`CCc1nc(C2CCCN2C(=O)c2cc[nH]n2)no1` (stereo not given): the INHIBITION stood at 58.5%.

As for `CN(C)c1cc(C(=O)N2CCCC2)ccn1`, the INHIBITION turned out to be -4.567%. Then `COCC(=O)N1CCC2(C1)c1ccccc1S(=O)(=O)N2CC1CC1` (stereo not given), with 17.6%. Consider `CCc1nc(C2CCCN2CC(=O)N2CCCc3ccccc32)no1` (stereo not given), for which the INHIBITION is reported as 15.3%. As for `Cc1ccc(-c2nc(CCNC(=O)NC3CCN(C)CC3)co2)cc1`, the INHIBITION is reported as -9.14%. On to `COc1cc(CSc2nnc(N)n2C2CC2)ccc1SC`, for which the INHIBITION is 0.348%. As for `CN(Cc1cnn(-c2ccccc2)n1)C1CCCN(c2cccnn2)C1` (stereo not given), the INHIBITION is reported as -19.4%. Then `CCNC(=O)CCC(=O)NCC1(O)CCC(C(C)(C)C)CC1` (stereo not given), with -23.8%; and `COC(=O)CC(C1=Cc2ccccc2OC1)c1oc(C)cc(=O)c1O` (stereo not given), with 11.6%.

For the molecule `COc1cnc(C2(O)CCN(C(=O)c3ccco3)CC2)c(OC)n1`, the INHIBITION turned out to be 29.3%. For the molecule `c1coc(CN2C[C@@H]3CN(Cc4ccoc4)CCO[C@@H]3C2)c1`, the INHIBITION was found to be 24.6%. Then `CCn1nnc2c1C(COCC(=O)N(C)C)CN(Cc1ccco1)C2` (stereo not given), with -3.26%. Then `CN(C)C(=O)Cc1ccc(NC(=O)c2cn(C)nn2)cc1`, with 20%; and `C[C@@H]1CCC[C@H](C)N1CC(=O)N1CCc2[nH]c(-c3ccccc3)nc2C1`, with 64.8%. Consider `Cn1cc(CCNC(=O)NC2CCN(Cc3ccccn3)CC2)cn1`, for which the INHIBITION came out at 16.8%.

In the case of `Cc1noc(C2CCCCN2C(=O)NCc2ccco2)n1` (stereo not given), the INHIBITION is listed as 26.4%. Then `CCn1c(Cn2cncn2)nnc1C1CCN(CCN)CC1`, with 43.8%.

For the molecule `CN(C)S(=O)(=O)N1CC[C@]2(C[C@H](Oc3ncccc3F)CO2)C1`, the INHIBITION is 34.1%. Then `Cc1ncc2c(n1)CN(CC(=O)Nc1nccs1)CC2`, with 1.78%; and `CCC[C@H]1CN(Cc2cc(C#N)n(C)c2C)C[C@@H]1N(C)C`, with 73.6%. Then `O=C(NC1CCNCC1)C1(N2CCCCC2)Cc2ccccc2C1`, with 26.9%; and `COc1cccc(CN2CCCCC2CN2CCOCC2)c1F` (stereo not given), with 60.4%; and `Cc1ccc2c(c1)CN(C(=O)c1ccncc1)C(CN(C)C)CO2` (stereo not given), with -23.8%. Then `CCn1nc2c(cc1=O)CN(CC(=O)Nc1nccs1)CC2`, with 18.2%; and `Cc1ncc2c(c1CNC(=O)C1(C)CC1)CCNC2`, with 14.6%; and `COCc1ncn2c1CN(S(=O)(=O)c1cccc(OC)c1)CC2`, with 62.4%. With `CS(=O)(=O)NCCNCc1ccc(Br)s1`, the INHIBITION was found to be -40.7%. Consider `O=C(CCN1CCOCC1)NC1CCCN(CC2CCCCC2)C1` (stereo not given), for which the INHIBITION is on record as 1.37%.

Take `N#Cc1ccc(S(=O)(=O)NC(=O)c2ccc3c(c2)COC3)cc1`: the INHIBITION is reported as 6.61%. Then `Nc1cc(CCC2CN(Cc3ccc(C(=O)O)cc3)CCO2)ccn1` (stereo not given), with 32.8%; and `Cc1nsc(N2CCN(C(=O)Nc3ccc4[nH]ccc4c3)CC2)n1`, with 25.5%; and `COc1cccc2c1OCC(NC(=O)NCc1cccs1)C2` (stereo not given), with 20.5%.

`O=C(CCc1cc(O)no1)N1CCCC(OCc2cccnc2)C1` (stereo not given): the INHIBITION is reported as 23.6%. Then `CC(C)CCCC(C)NC(=O)c1ccc(OCC(N)=O)cc1` (stereo not given), with 56.4%; and `COc1ccccc1OC1CN(C(=O)Cc2c(C)nc3ccccn23)C1`, with -7.2%; and `CC(C)CC(=O)NCC(O)c1c(F)cccc1F` (stereo not given), with 21.8%. With `CN(C)c1ccc(CNC2=NCCCN2)cc1`, the INHIBITION is recorded as 75.8%. For the molecule `COCCn1ccnc1CN(Cc1ccccn1)Cc1sccc1C`, the INHIBITION was determined as 71%. For the molecule `O=C(CCc1nc(-c2cccnc2)no1)NCC1CCN(C2CC2)C1` (stereo not given), the INHIBITION is 11%. Then `CC(C)(C)c1cc(CN2C[C@@H]3CC[C@H]2CN(Cc2ccccn2)C3)n[nH]1`, with -2.73%; and `CCCc1cc(C(=O)N[C@@H](CO)[C@@H](O)c2ccccc2)n(C)n1`, with 20.3%. Take `OC(CNCCn1cccn1)c1cccc(F)c1` (stereo not given): the INHIBITION stood at -15.5%. Then `Cc1cc(C)c2c(OCC(=O)NCC(O)C(F)(F)F)nn(C)c2n1` (stereo not given), with -23.4%. With `CN(Cc1cccc(F)c1)C(=O)CN1CCOC(Cn2cncn2)C1` (stereo not given), the INHIBITION is 37.9%. On to `CNc1nccnc1C1CN(C(=O)c2cc[nH]n2)CCO1` (stereo not given), for which the INHIBITION is recorded as -22.5%. Then `O=C1CCNC(=O)N1CC(=O)N1CCC1c1ccc(F)cc1` (stereo not given), with -14.5%.

Take `CC(C)C(=O)N1CCCC(c2cc(C(F)F)n3ncnc3n2)C1` (stereo not given): the INHIBITION stood at 39.8%. Then `CCN1Cc2ccccc2CC2(CCN(C(=O)N(C)C)CC2)C1=O`, with 36.5%; and `COc1cccc(C2CCCN2C(=O)CC2=CSC3=NCCCN23)c1` (stereo not given), with -11.6%; and `COc1ccccc1C(C)Nc1ncc(C(N)=O)cc1Cl` (stereo not given), with -7.25%. Then `O[C@H]1CCCC[C@@H]1N1CCN(CCCc2ccc3c(c2)OCO3)CC1`, with 53.8%. `CC(C)c1cc(C2CCCN2C(=O)CN2C(=O)CCNC2=O)no1` (stereo not given): the INHIBITION is recorded as 5.91%.

With `Cn1ncc2c(=O)[nH]c(CN3CCCC3Cc3ccc(F)cc3)nc21` (stereo not given), the INHIBITION is -5.07%.

With `O=C(c1cnccn1)N1CC[C@H]2[C@H]1CCN2S(=O)(=O)C1CC1`, the INHIBITION stood at 71%. Consider `c1cc2nccc(CC3CCCN(C4CCOCC4)CC3)c2cn1` (stereo not given), for which the INHIBITION was 15.9%. For `CC(C)CNC(=O)N1CCC2(CC1)OC(C(N)=O)Cn1ccnc12` (stereo not given), the INHIBITION is 39.4%. In the case of `Cc1nc(C)c(CC(=O)Nc2nnc(C(C)C)s2)c(=O)[nH]1`, the INHIBITION worked out at 25.75%.

As to `CCc1cnc(CNC(=O)NCCc2ccc(O)cc2)s1`, the INHIBITION amounted to 71.1%. Turning to `c1ccc(CNCC2Cn3nnc(-c4ccncc4)c3CO2)nc1` (stereo not given), the INHIBITION is 64.5%.

Regarding `Cc1nccn1-c1ccc(NS(=O)(=O)c2cnn(C(C)C)c2)cn1`, the INHIBITION is reported as -2.97%.

On to `Cc1cccc(C2(O)CCN(C(=O)c3ccc(N(C)C)cc3)CC2)c1C`, for which the INHIBITION was 33.1%. Then `O=C1CCc2cc(S(=O)(=O)NC(=O)c3ccc4c(c3)COC4)ccc2N1`, with 62.9%.

As to `COCCN1CC2(CCOCC2)c2cc(NC(=O)C3CC=CC3)ccc21`, the INHIBITION turned out to be 76.5%. Then `Cc1ccccc1C(=O)CN1C(=O)c2ccccc2CS1(=O)=O`, with 10.1%.
